Source: the supplement of paper PMC6607015
Where a name gives a salt, the structure may show the parent alone.

The compounds below were run on A431 (assay: filipin (cholesterol) integrated intensity within LBPA endosomes, Z-score; higher = more cholesterol in LBPA endosomes). Conditions: compound concentration in added solution (µM; 5 µl added to 20 µl cells): 10; 18 h.
Summary of the method: (§1)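 Four 20× images per well were taken of HeLa MZ or A431 cells that had been seeded at 3,500 per well in 20 µl onto 5 µl of 10 µM compound solution in duplicate 384-well imaging plates. Before imaging, cells were incubated 18 h, fixed in 4% PFA and stained with 6C4 anti-LBPA antibody, filipin, propidium iodide and CellTracker green. Values are Z-scores normalised in AcuityXpress from MetaXpress-derived per-cell integrated LBPA or filipin intensity, either whole-cell or within LBPA endosomes.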

Row | SMILES | filipin (z-score)
1 | C/C=C(/C(=C/C)c1ccc(O)cc1)c1ccc(O)cc1 [Dienestrol] | -0.497
2 | Cc1onc(-c2ccccc2Cl)c1C(=O)N[C@@H]1C(=O)N2[C@@H]1SC(C)(C)[C@@H]2C(=O)O [Cloxacillin sodium salt] | -0.516
3 | Nc1nc2n[nH]nc2c(=O)[nH]1 [Azaguanine-8] | -0.438
4 | Clc1ccc2c(c1)C(N1CCNCC1)=Nc1ccccc1O2 [Amoxapine] | 2.56
5 | COC(=O)Nc1nc2cc([S+]([O-])c3ccccc3)ccc2[nH]1 (stereo not given) [Oxfendazol] | -0.364
6 | COc1cc([C@@H]2c3cc4c(cc3[C@@H](O[C@@H]3O[C@@H]5CO[C@@H](C)O[C@H]5[C@H](O)[C@H]3O)[C@H]3COC(=O)[C@H]23)OCO4)cc(OC)c1O [Etoposide] | -0.718
7 | O=c1[nH]cc(F)c(=O)[nH]1 [5-fluorouracil] | -0.862
8 | CCOC(=O)C1=C[C@]2(CC)CCCN3CCc4c(n1c1ccccc41)[C@@H]32 [Vinpocetine] | -0.326
9 | CC(C)NCC(O)c1cc(O)cc(O)c1 (stereo not given) [Metaproterenol sulfate, orciprenaline sulfate] | -0.531
10 | CN(Cc1cnc2nc(N)nc(N)c2n1)c1ccc(C(=O)N[C@@H](CCC(=O)O)C(=O)O)cc1 [Methotrexate] | -0.754
11 | CCN(CC)C(=O)c1ccc(O)c(OC)c1 [Ethamivan] | -0.43
12 | O=C(O)CCC(=O)c1ccc(-c2ccccc2)cc1 [Fenbufen] | -0.512
13 | CC(CN(C)C)CN1c2ccccc2Sc2ccccc21 (stereo not given) [Trimeprazine tartrate] | 2.12
14 | COc1ccc(C(Cl)=C(c2ccc(OC)cc2)c2ccc(OC)cc2)cc1 [Chlorotrianisene] | -0.183
15 | CC1=C(/C=C/C(C)=C/C=C/C(C)=C/C(=O)O)C(C)(C)CCC1 [Retinoic acid] | -0.286
16 | Oc1c(Cl)cc(Cl)c(Cl)c1Cc1c(O)c(Cl)cc(Cl)c1Cl [Hexachlorophene] | -0.443

Row | SMILES | filipin (z-score)
17 | CC(C)(Oc1ccc(CCNC(=O)c2ccc(Cl)cc2)cc1)C(=O)O [Bezafibrate] | -0.456
18 | COc1ccc(C(=O)NCc2ccc(OCCN(C)C)cc2)cc1OC [Itopride] | -0.581
19 | CS(=O)(=O)c1ccc([C@@H](O)[C@@H](CF)NC(=O)C(Cl)Cl)cc1 [Florfenicol] | -0.528
20 | O=C(O)CNC(=O)C(CS)Cc1ccccc1 (stereo not given) [Thiorphan] | -0.691
21 | CCN(CC)CCOC(=O)C1(c2ccc([N+](=O)[O-])cc2)CCCC1 [Nitrocaramiphen hydrochloride] | -0.346
22 | CCN(CC)CCNc1ccc(CO)c2sc3ccccc3c(=O)c12 [Hycanthone] | 2.68
23 | C[C@@H]1CCC[C@H](C)N1NC(=O)c1ccc(Cl)c(S(N)(=O)=O)c1 [Clopamide] | -0.503
24 | O=C(O)c1ccccc1Nc1cccc(C(F)(F)F)c1 [Flufenamic acid] | -0.54
25 | Cc1cc(C(C)(C)C)cc(C)c1CC1=NCCN1 [Xylometazoline hydrochloride] | 0.0924
26 | COC(=O)Nc1nc2cc(C(=O)c3ccc(F)cc3)ccc2[nH]1 [Flubendazol] | -0.305
27 | Cc1ccc(-c2ncc(Cl)cc2-c2ccc(S(C)(=O)=O)cc2)cn1 [Etoricoxib] | -0.543
28 | O=C(CCCCCCC(=O)Nc1ccccc1)NO [Vorinostat] | -0.414
29 | CCCC1C(=O)N2C(N(C)C)=Nc3ccc(C)cc3N2C1=O (stereo not given) [Azapropazone] | -0.348
30 | O=C(CCCN1CCC(O)(c2ccc(Br)cc2)CC1)c1ccc(F)cc1 [Bromperidol] | 2.09
31 | CN1C(C)(C)CCCC1(C)C [Pempidine tartrate] | -0.313

The compounds below were run on HeLa MZ in the same assay as above. Conditions: compound concentration in added solution (µM; 5 µl added to 20 µl cells): 10; 18 h.
Summary of the method: as §1

Row | SMILES | filipin (z-score)
32 | C/C=C(/C(=C/C)c1ccc(O)cc1)c1ccc(O)cc1 [Dienestrol] | -0.451
33 | Cc1onc(-c2ccccc2Cl)c1C(=O)N[C@@H]1C(=O)N2[C@@H]1SC(C)(C)[C@@H]2C(=O)O [Cloxacillin sodium salt] | -0.434
34 | Clc1ccc2c(c1)C(N1CCNCC1)=Nc1ccccc1O2 [Amoxapine] | 1.55
35 | CCN(CC)C(=S)SSC(=S)N(CC)CC [Disulfiram] | -0.407
36 | CC(C)(C)CC(C)(C)c1ccc(OCCOCC[N+](C)(C)Cc2ccccc2)cc1 [Benzethonium chloride] | 0.517
37 | CC(C)n1c(/C=C/C(O)CC(O)CC(=O)O)c(-c2ccc(F)cc2)c2ccccc21 (stereo not given) [Fluvastatin sodium salt] | -0.372
38 | CC(NCCC(c1ccccc1)c1ccccc1)c1ccccc1 (stereo not given) [Fendiline hydrochloride] | 2.94
39 | CCOC(=O)C1=C[C@]2(CC)CCCN3CCc4c(n1c1ccccc41)[C@@H]32 [Vinpocetine] | -0.0256
40 | CC(C)NCC(O)c1cc(O)cc(O)c1 (stereo not given) [Metaproterenol sulfate, orciprenaline sulfate] | -0.465
41 | CCN(CC)C(=O)c1ccc(O)c(OC)c1 [Ethamivan] | -0.268
42 | O=C(O)CCC(=O)c1ccc(-c2ccccc2)cc1 [Fenbufen] | -0.583
43 | O=C1NCCN1CCN1CCC(c2cn(-c3ccc(F)cc3)c3ccc(Cl)cc23)CC1 [Sertindole] | 2.2
44 | COc1ccc(C(Cl)=C(c2ccc(OC)cc2)c2ccc(OC)cc2)cc1 [Chlorotrianisene] | -0.174
45 | CC1=C(/C=C/C(C)=C/C=C/C(C)=C/C(=O)O)C(C)(C)CCC1 [Retinoic acid] | -0.43
46 | Oc1c(Cl)cc(Cl)c(Cl)c1Cc1c(O)c(Cl)cc(Cl)c1Cl [Hexachlorophene] | -0.32
47 | CC(C)(Oc1ccc(CCNC(=O)c2ccc(Cl)cc2)cc1)C(=O)O [Bezafibrate] | -0.612
48 | COc1ccc(C(=O)NCc2ccc(OCCN(C)C)cc2)cc1OC [Itopride] | -0.36
49 | CS(=O)(=O)c1ccc([C@@H](O)[C@@H](CF)NC(=O)C(Cl)Cl)cc1 [Florfenicol] | -0.651
50 | C=C(NC(=O)C(=C)NC(=O)c1csc(C2=N[C@@H]3c4csc(n4)[C@H]4NC(=O)c5csc(n5)[C@H]([C@](C)(O)[C@@H](C)O)NC(=O)[C@H]5CSC(=N5)/C(=C/C)NC(=O)[C@H]([C@@H](C)O)NC(=O)c5csc(n5)[C@]3(CC2)NC(=O)[C@H](C)NC(=O)C(=C)NC(=O)[C@H](C)NC(=O)[C@H]([C@@H](C)CC)N[C@@H]2C=Cc3c([C@H](C)O)cc(nc3[C@H]2O)C(=O)O[C@@H]4C)n1)C(N)=O [Thiostrepton] | -0.596
51 | O=C(O)CNC(=O)C(CS)Cc1ccccc1 (stereo not given) [Thiorphan] | -0.682
52 | C1CCC(C(CC2CCCCN2)C2CCCCC2)CC1 (stereo not given) [Perhexiline maleate] | 2.62
53 | CCN(CC)CCOC(=O)C1(c2ccc([N+](=O)[O-])cc2)CCCC1 [Nitrocaramiphen hydrochloride] | -0.0224
54 | C[C@@H]1CCC[C@H](C)N1NC(=O)c1ccc(Cl)c(S(N)(=O)=O)c1 [Clopamide] | -0.648
55 | Fc1ccc([C@@H]2CCNC[C@H]2COc2ccc3c(c2)OCO3)cc1 [Paroxetine Hydrochloride] | 2.03
56 | O=C(O)c1ccccc1Nc1cccc(C(F)(F)F)c1 [Flufenamic acid] | -0.632
57 | Cc1cc(C(C)(C)C)cc(C)c1CC1=NCCN1 [Xylometazoline hydrochloride] | 0.303
58 | Cc1ccc(-c2ncc(Cl)cc2-c2ccc(S(C)(=O)=O)cc2)cn1 [Etoricoxib] | -0.516
59 | CN[C@H]1CC[C@@H](c2ccc(Cl)c(Cl)c2)c2ccccc21 [Sertraline] | 3.15
60 | O=C(CCCN1CCC(O)(c2ccc(Br)cc2)CC1)c1ccc(F)cc1 [Bromperidol] | 1.82
